Assay outcomes as filed in PubChem.
Only some compounds are listed: those with a hit (about 7.8% of all), similar ones and a draw of the others.
HCMV antiviral: blocks human cytomegalovirus replication. HFF cells, HCMV-luciferase reporter, 72 h; active compounds read low. activity change, negative = inhibition, % at 57.5 µM. 410,000 compounds, 4.5% hits. AID 1259415; in the data active means activity change below about -60%; inconclusive means no clear call, values can overlap the other calls; inactive means above about -39%
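Two compound doses tested in HFFs infected with HCMV-luciferase, MOI 1 PFU/cell, 72 h at 37C. Lysate luminescence read with OneGlo; data normalized against buffer-only and 10uM Salinomycin inhibitor controls.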
MARV entry inh: blocks Marburg virus binding to or entry into cells; Marburg virus pseudotyped entry inhibition, cell reporter; Potency, µM (highest dose often 37.8 µM), for inactives: at the top dose activity change, negative = inhibition, usual class: inhibitors; 300,000 compounds, 1.8% hits; AID 540276; calls by dose curve; tested in HEK293 cells; further: potency means the concentration at half of the fitted maximal effect
Vaccinia mCherry: vaccinia inhibition (mCherry reporter) | Vaccinia virus mCherry reporter infection, fluorescence | Potency, µM (titrated, usually from 36.5 µM), without a hit: at the top dose activity change, negative = inhibition, hits mostly inhibitors | AID 720579 | 310,000 compounds, 0.63% hits; calls by dose curve; tested in A549 cells; further: potency means the concentration at half of the fitted maximal effect; nearly all actives have a fitted effect of over 35% in size
VACV Venus inh: vaccinia inhibition (Venus reporter); Potency, µM (highest dose often 36.5 µM), without a hit: top-dose activity change, negative = inhibition, most hits filed as inhibitors; 330,000 compounds, 0.46% hits; Vaccinia virus Venus reporter expression, fluorescence; calls by dose curve; tested in A549 cells; further: potency means the concentration at half of the fitted maximal effect; nearly all actives have a fitted effect of over 30% in size
HCV inh: blocks hepatitis C virus | Potency, µM (series often up to 41.8 µM), for inactives: at the highest dose activity change, negative = inhibition, actives largely listed as inhibitors | Huh7.5.1 HCVcc-Cre infection, luciferase reporter, 44 h | 340,000 compounds, 3.4% hits; active means well fitted inhibition curve with a large enough effect; inconclusive means small, poorly fitted or top-dose-only effect, or another doubt; inactive means no such curve, though single readings can be large or run the other way; further: potency means the concentration at half of the fitted maximal effect
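Infectious HCVcc-Cre (~0.5 moi) was added to cells just after compound, with cells seeded 4 h earlier at 1,000 per well. Luciferase activity after 44 h culture reported infection; substrate was incubated 15 min at room temperature before reading.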
Lassa entry inh: inhibitors of Lassa virus binding or cell entry | Lassa virus pseudotype entry inhibition, cell reporter | Potency, µM (highest dose often 37.9 µM), for inactives: at the highest dose activity change, negative = inhibition, actives largely listed as inhibitors | 300,000 compounds, 1.2% hits | AID 540256; calls by dose curve; tested in HEK293 cells; further: potency means the concentration at half of the fitted maximal effect; nearly all actives have a fitted effect of over 50% in size
An asterisk follows results filed as active; i = inactive; ? = inconclusive; / = no result shown; [ ] = remark or other dose. On the % scale 0 is the no-effect control and ±100 the full control effect.

SMILES | HCMV antiviral | MARV entry inh | Vaccinia mCherry | VACV Venus inh | HCV inh | Lassa entry inh
COCCNC(=O)c1ccc(C(=O)C(=O)c2ccccc2)cc1 | -2.6 | 22.7% | i | -10.9% | 4.5% | 8.1%
COC(=O)c1ccc(CN2CCC(CO)(Cc3ccccc3Cl)CC2)cc1 | -1.6 | ? | ? | -13.2% | -0.9% | 3.4%
Cc1nn(Cc2ccccc2)c(C)c1C(=O)OCC(=O)c1cc(C)n(C2CC2)c1C | ? | -28.5% | / | / | ? | 14.6µM*
C=CCCC1(CCC)C(=O)C(=C(O)c2ccccc2)C(=O)C(CCC)=C1OC (stereo not given) | / | -1.7%[14.2 µM] | / | / | / | /
CCc1c(C(=O)NCCc2ccc(N3CCCCC3)cc2)[nH]c2ccc(Cl)cc12 | / | -2.1% | / | / | / | -32.7%
CC1CCc2c(sc(NC(=O)c3ccccc3)c2C(=O)Nc2ccccc2)C1 (stereo not given) | 5.2 | / | -20.6% | -8.8% | / | -3.1%[46.1 µM]
CCOC(=O)c1ccc(NC(=O)CCc2c(C)nc3c(c(C)nn3C(C)(C)C)c2C)cc1 | -12.7 | -24.5%[46.1 µM] | -18.0% | -20.0% | / | -1.8%[46.1 µM]
COc1ccc2[nH]cc(CCN(C)C)c2c1 | -8.6 | ? | -16.2% | -9.0% | -8.9% | /
COc1ccc(NC(=O)Cn2c(=O)n(-c3ccccc3)c(=O)c3sccc32)c(OC)c1 | -38.6 | / | / | / | 10.2% | /
CC(=O)Oc1c(C)cc(O)c2ccccc12 | / | -4.8% | / | / | 10µM* | /
COc1ccc(S(=O)(=O)N2CCN(c3ccccc3)CC2)cc1 | -29.7 | -8.7%[46.1 µM] | -7.7% | -9.3% | 5.0% | ?
Cc1ccccc1-c1nc(CN2CCC(C(=O)NCCCN3CCCC(C)C3)CC2)c(C)o1 (stereo not given) | -63.4* | ? | i | -21.5% | 5.01µM* | ?
CCN(C(=O)c1cnc(N2CCN(c3ncccn3)CC2)c2ccccc12)c1cccc(Cl)c1 | -85.3* | ? | ? | ? | ? | ?
CC(=O)NC1=C(C#N)C(c2ccccc2)c2c(ccc3ccccc23)O1 (stereo not given) | 31.9 | 10µM* | ? | ? | ? | ?
COc1ccc(C(CNC(=O)Cc2ccc(-c3ccccc3)cc2)N(C)C)cc1 (stereo not given) | 7.2 | 11.2µM* | ? | -16.7% | ? | 12.5%
O=C(Nc1cccc(NC(=O)c2cccs2)c1)c1ccc([N+](=O)[O-])o1 | -92.3* | ? | ? | ? | 10µM* | ?
COc1ccc(-c2nc(C#N)c(NCc3cccnc3)o2)cc1OC | 113.1 | -2.7% | / | / | -18.9% | -12.3%
COCCCNC(=O)NC(CCC(C)C)c1c(-n2cccc2)sc2c1CCN(C)C2 (stereo not given) | 11.3 | / | -12.2% | -11.3% | / | -5.4%[46.1 µM]
Cc1nc2c3cc(F)ccc3n(CCN3CCCCC3)c2s1 | 34.9 | 7.08µM* | i | -17.5% | -28.9% | -28.8%[46.1 µM]
Cc1ccc2nc(SCC(=O)Nc3cc(C(F)(F)F)ccc3N3CCOCC3)[nH]c2c1 | -88.8* | ? | / | ? | ? | ?
O=C(NCCc1ccccc1Cl)c1cc(COc2ccc(F)cc2F)on1 | / | / | / | / | 11.2µM* | /
N#Cc1cc(S(=O)(=O)c2ccc(F)cc2)c(N)[nH]c1=O | -69.9* | / | / | / | 10.6% | /
COc1ccc(C(CC(=O)O)c2ccc3c(c2)OCO3)cc1 (stereo not given) | 64.4 | -13.7% | -16.6% | -8.3% | 35.0% | -8.3%
O=S(=O)(Nc1cccc(C(F)(F)F)c1)c1ccc(-c2cnc(C3CC3)o2)cc1 | -38.1 | / | ? | -18.6% | / | ?
Cc1ccc(Cl)cc1NC(=O)Nc1cccs1 | ? | 10µM* | ? | -13.7% | 1.5% | -2.5%
SMILES | HCMV antiviral | MARV entry inh | Vaccinia mCherry | VACV Venus inh | HCV inh | Lassa entry inh
CCC(=O)c1c(NCCc2ccccc2)cc(C)oc1=O | -98.2* | 0.8% | / | / | ? | 0.6%
Cc1ccc(OCCCCNC2CCCCC2)c(C)c1 | -36.9 | 7.3µM* | / | / | 12.6µM* | ?
COc1ccccc1CN(Cc1ccco1)c1cnc(S(C)(=O)=O)nc1C(=O)Nc1cc(C)ccc1C | -7.1 | ? | -10.8% | -11.6% | / | ?
CN(C)S(=O)(=O)c1cccc(NC(=O)CN2C(=O)NC(Cc3c[nH]c4ccccc34)C2=O)c1 (stereo not given) | -26.0 | 18.1%[46.1 µM] | ? | -26.6% | 1.58µM* | 4.5%[46.1 µM]
CCOc1ccc(CCNC(=O)c2ccc3c(=O)n4c(nc3c2)CCCCC4)cc1 | -8.4 | / | / | / | ? | /
NC(=O)c1ccccc1NC(=O)/C=C/c1c(Cl)cccc1Cl | 110.6 | ? | / | / | ? | 4.4%
CC(C)=CCCC1(C)C=Cc2c(c(C)cc3c2[nH]c2cc(O)ccc23)O1 (stereo not given) | -104.4* | / | -11.7% | -14.2% | -21.8% | /
Cc1oc2ccc(O)c(CN3CCOCC3)c2c1C(=O)c1ccc(Cl)cc1 | -35.3 | ? | / | / | ? | ?
Cc1ccc(N(CC(=O)NCc2ccc(OC(C)C)cc2)S(=O)(=O)N(C)C)cc1 | -3.8 | / | -19.5% | -16.1% | / | 5.01µM*
COC(=O)/C=C1/OC(c2ccccc2)=CC1=O | / | 8.0% | / | / | / | /
CCCOc1ccc(-c2nonc2NC(=O)c2cc(OC)c(OC)c(OC)c2)cc1OCCC | -76.2* | -18.9%[46.1 µM] | -4.1% | -19.3% | / | -20.5%[46.1 µM]
CCc1nc2c(OCc3ccc(C(F)(F)F)cc3)cccn2c1N(C)C(=O)c1ccc(C)cc1 | 14.1 | / | -13.4% | -7.2% | / | /
Fc1ccc(C(CCNCc2cccs2)c2ccco2)cc1 (stereo not given) | -16.4 | 7.94µM* | -14.9% | -11.0% | -3.5% | -1.4%
CS(=O)(=O)CCNCc1ccc(-c2ccc3ncnc(Nc4ccc(OCc5cccc(C(F)(F)F)c5)cc4)c3c2)o1 | / | / | / | / | / | 28.1µM*
Cc1cc(C(=O)CSc2nnnn2C)c(C)n1CCc1ccc(Cl)cc1 | 37.6 | -2.6%[46.1 µM] | -12.4% | -4.8% | -9.4% | -14.1%
C#CC[N+](C)(C)CCCCCCCCCCCC | -97.8* | ? | 8.91µM* | 7.94µM* | ? | ?
CCN(C(=O)c1cc2c(s1)-c1ccccc1S(=O)(=O)C2)c1cc(OC)ccc1OC | 0.6 | / | -14.2% | -10.9% | 10µM* | /
CCOC(=O)c1ccc(NC(=O)C2=C(C)C(=O)OC23CCN(C(C)=O)CC3)cc1 | ? | / | -13.1% | -7.1% | / | -9.3%[46.1 µM]
COc1cccc(N2CCN(S(=O)(=O)c3cc(-c4cc(C)no4)ccc3C)CC2)c1 | 4.8 | / | -21.0% | -13.4% | / | 13.9%[46.1 µM]
Cc1ccc(S(=O)(=O)N2CCN(C(=O)C3CC3C)CC2)c(C)c1 (stereo not given) | -26.8 | -15.6% | -7.0% | -22.1% | 14.2% | 4.2%
O=C(c1ccc(COc2ccc(F)cc2)o1)n1cc(Br)cn1 | 77.3 | 6.3% | / | / | 13.5% | 3.4%
